# According to PubChem BioAssay (NCATS):
# Records with an inconclusive call do not appear. Where a call stands in place of a potency, no number is given. Active and inactive are the calls of the source. The call rests on the fitted dose curve; in most records, active means well fitted cell-killing curve with a large enough effect; inconclusive means small, poorly fitted or top-dose-only effect; inactive means flat fitted curve, though single readings scatter.
# Test: Cell Viability - LYMP2-026 (AID 989); further: nearly all actives have a fitted effect of over 50% in size
# Details: LYMP2-026 lymphoblastoid cell viability, qHTS; series mostly up to 92.2 µM
# Excerpt: NIH Chemical Genomics Center [NCGC]
# NIH Molecular Libraries Screening Centers Network [MLSCN]
# National Institutes of Environmental Health Sciences [NIEHS]
# National Toxicology Program [NTP]
# We have developed a 1536-well cell-based assay for quantitative high throughput screening (qHTS) against a number of cell lines to determine in vitro cytotoxicity of small molecules. This particular assay uses a human lymphoblastoid cell line (LYMP2-026) purchased from Coriell Institute for Medical Research.
# NCGC Assay Protocol Summary:
# The CellTiter-Glo luminescent cell viability assay (Promega) is a homogeneous method to measure the number of viable cells in culture. The end point readout of this assay is based on quantitation of intracellular ATP, an indicator of metabolic activity, using the luciferase reaction. Luciferase catalyzes the oxidation of beetle Luciferin to oxyluciferin and light in the presence of ATP. The luminescent signal is proportional to amount of ATP present.
# Using the CellTiter-Glo luminescent cell viability assay, the amount of cellular ATP was measured in the lymphoblastoid cell line with complete culture medium following compound treatment for 24 hours. The assay was performed in opaque white Kalypsys 1536-well plates. In the screen, tetraoctylammonium bromide was used as positive control. Library compounds were measured for their ability to cause acute toxicity in the cell line, as reflected by a decrease in intracellular ATP levels, in a concentration-dependent manner. […] AC50 values were determined from concentration-response data modeled with the standard Hill equation.
# qHTS protocol for CellTiter Glo lymphoblastoid cellular assay
# [Step] [Parameter] [Value] [Description]
# 1. Reagent; 5 uL; 2500 lymphoblastoid cells/well
# 2. Time; 5 hr; 37 C incubation
# 4. Controls; 23 nL; Tetraoctylammonium bromide 6.4pM to 92 uM
# 5. Time; 24 hr; 37 C incubation
# 6. Reagent; 5 uL; CellTiter Glo reagent
# 7. Time; 30 min; Room Temperature
# 8. Detection; Luminescence; Viewlux plate reader
# Keywords: cell viability, cytotoxicity, lymphoblastoid cell line, luminescence, NTPHTS, NTPHTS_NCGC, NIEHS, DSSTox, MLSMR, MLSCN, NIH Roadmap, qHTS, NCGC
# Potency means the concentration at half of the fitted maximal effect.
row,Compound,Potency
1,Nc1ccc(Cl)cc1,inactive
2,O=[N+]([O-])c1c(Cl)c(Cl)cc(Cl)c1Cl,inactive
3,CN(C)[C@@H]1C(=O)C(C(N)=O)=C(O)[C@@]2(O)C(=O)C3=C(O)c4c(O)cccc4[C@@](C)(O)[C@H]3[C@H](O)[C@@H]12,inactive
4,CCCCC(CC)COC(=O)c1ccccc1C(=O)OCC(CC)CCCC (stereo unspecified),inactive
5,c1cc2ccc3cccc4ccc(c1)c2c34,inactive
6,CCCCCCCCc1ccc(O)cc1,inactive
7,COC(C)(C)CCCC(C)C/C=C/C(C)=C/C(=O)OC(C)C (stereo unspecified),inactive
8,CN(C)NC(=O)CCC(=O)O,inactive
9,CCOP(=O)(NC(C)C)Oc1ccc(SC)c(C)c1 (stereo unspecified),inactive
10,CC(=O)[O][Hg][c]1ccccc1,1.26 µM (active)
11,O=[N+]([O-])c1cc([N+](=O)[O-])c2ccccc2c1,inactive
12,Nc1ccc(Sc2ccc(N)cc2)cc1,inactive
13,CC(C)(O)C(=O)Nc1ccc([N+](=O)[O-])c(C(F)(F)F)c1,inactive
14,OCCCBr,inactive
15,Nc1ccc(Cl)cc1N,inactive
16,O=C(O)C(Cl)Cl,inactive
17,C1CCC(NC2CCCCC2)CC1,inactive
18,CCCCOC(=O)c1ccccc1C(=O)OCc1ccccc1,inactive
19,O=S(=O)(c1ccc(Cl)cc1)c1ccc(Cl)cc1,inactive
20,COc1ccc(C(c2ccc(OC)cc2)C(Cl)(Cl)Cl)cc1,inactive
21,O=C(O)COc1ccccc1,inactive
22,Nc1ccc([N+](=O)[O-])cc1,inactive
23,Cc1cc(O)ccc1Cl,inactive
24,CCOCCOC(C)=O,inactive
25,O=[N+]([O-])c1c2ccccc2cc2ccccc12,inactive
26,C=CC(=O)NCNC(=O)C=C,inactive
